This note sets out measurements from PubChem BioAssay (NCATS).

“And” between values parts separate entries of the source, which are not always exact repeats. Equal values may be shown once. Records with an inconclusive call do not appear. The source made the active and inactive calls. Unless noted, the call rests on the fitted dose curve; in most records, active means well fitted curve in the direction sought with a large enough effect; inconclusive means small, poorly fitted or top-dose-only effect, or another doubt; inactive means no such curve, though single readings can be large; an effect the other way counts as inactive or inconclusive.
On the % scale 0 is the no-effect control and ±100 the full control effect.

The nature of the first test: qHTS assay for small molecule agonists of the antioxidant response element (ARE) signaling pathway measured by Nrf2-dependant transcriptional activity - cell viability counter screen (AID 720653; active means well fitted curve in the direction sought with a large enough effect in the repeat runs; an effect the other way counts as inactive or inconclusive). To be noted: ARE-bla HepG2 viability, CellTiter-Glo ATP luminescence, 16 h; max response: stronger effect = lower value. The method in brief:
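ARE-bla HepG2 cells treated with compounds for 16 h at 37C; this counter screen measures viability as intracellular ATP by CellTiter-Glo luminescence after 30 min at room temperature.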
In the case of `COc1cc(CNC(=O)CCCC/C=C/C(C)C)ccc1O`, the max response was -7.9% (inactive) and -5.74% (inactive). Still for that read-out and setting: the same measure for `O=c1cc(-c2ccccc2)oc2ccccc12`: -6.91% (inactive) and -11.5% (inactive); for `Nc1ccc([N+](=O)[O-])cc1O`: -6.11% (inactive) and -12.4% (inactive).

The nature of the next test: qHTS Assay for Identifying Gametocytocidal Compounds (AID 743244). Further: potency means the concentration at half of the fitted maximal effect.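 On max response: actives lower the fluorescent signal which means gametocytes are killed.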 Conditions: P. falciparum 3D7 stage III-V gametocytes, alamarBlue, 72 h; max response: stronger effect = lower value. The method in brief: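 P. falciparum 3D7 stage III–V gametocytes (20,000 cells/well) were exposed to compounds for 72 h at 37 °C, 5% CO2. AlamarBlue was then added for 24 h; decreased resorufin fluorescence (Ex 525/Em 598 nm) indicated loss of viability.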
Regarding `CN1[C@@H]2CC[C@H]1CC(OC(c1ccccc1)c1ccccc1)C2` (some centres undefined), the max response was -0.265% (inactive) and -8.62% (inactive). The same measure, in the same setting: for `CCCSc1ccc2nc(NC(=O)OC)[nH]c2c1` the value was 0.499% (inactive); for `C=C(Nc1ccc(OCC)cc1)Nc1ccc(OCC)cc1`, 14.6% (inactive) and 14.3% (inactive).

As to `O=C(CCN1CCN(CCO)CC1)N1c2ccccc2Sc2ccc(C(F)(F)F)cc21`, the max response was -4.95% (inactive). On to `Cc1cc(O)c2ccccc2c1O`, for which the Potency is 15.8 µM (active).

Consider `C[N+]1(C)[C@@H]2CC(OC(=O)[C@H](CO)c3ccccc3)C[C@H]1[C@@H]1O[C@@H]12` (some centres undefined), for which the max response was -10.6% (inactive). On the same count and under the same terms, for `C#CC1(O)CC[C@H]2[C@@H]3CCC4=CCCC[C@@H]4[C@H]3CC[C@@]21C` (some centres undefined) the value was 18.8% (inactive). The same measure, in the same setting: the same measure for `CC(=O)SCC(CC(=O)c1ccc(C)cc1)C(=O)O` (centres undefined): 17.7% (inactive); for `CC1(C)S[C@@H]2[C@H](NC(=O)[C@H](NC(=O)N3CCN(S(C)(=O)=O)C3=O)c3ccccc3)C(=O)N2[C@H]1C(=O)O`: 9.5% (inactive); for `C[C@H](O)[C@H](O)[C@H]1CNc2nc(N)[nH]c(=O)c2N1`: -5.73% (inactive). Same read-out and setting: the same measure for `Cc1ccc(C(=O)c2ccc(CC(=O)O)n2C)cc1`: 39.2% (inactive).
